Assay outcomes (PubChem BioAssay)
Only some compounds are listed: those with a hit (about 11% of all), similar ones and a draw of the others.
HEK cytotox: HEK 293 cell cytotoxicity | HEK 293 viability, ATP luminescence (CellTiter-Glo), 48-72 h | Potency, µM (titrated, usually from 115 µM), for inactives: at the highest dose activity change, negative = cytotoxicity, most hits filed as inhibitors | 94,000 compounds, 6.6% hits | AID 1345083; note: nearly all actives have a fitted effect of over 60% in size
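Luminescence from cellular ATP, measured with CellTiter-Glo, indicates HEK 293 viability. Cells plated at 250 cells/well are treated with compound for 48 or 72 hr at 37 degree Celsius before reagent addition.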
NPR1 antag: antagonists of human natriuretic peptide receptor Npr1 | HEK293 hNpr1 GloSensor cGMP, ANP-stimulated luminescence | Potency, µM (titrated, usually from 46.3 µM), for the others: at the highest dose activity change, negative = inhibition, hits mostly inhibitors | P16066 | 76,000 compounds, 1.6% hits; calls by dose curve; note: nearly all actives have a fitted effect of over 60% in size
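Compound pre-incubated 30 min at room temperature on GloSensor-loaded HEK293 cells stably carrying hNpr1 and the pGS-40F cGMP biosensor. Stimulation uses hNppA at 0.1 nM final; luminescence is taken at baseline and 20 min post-agonist.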
NIH3T3 tox: cytotoxic compounds in NIH 3T3 cells. NIH 3T3 viability, CellTiter-Glo ATP luminescence, 48-72 h. AID 1345082. Potency, µM (doses to about 96.7 µM), for inactives: at the highest dose activity change, negative = cytotoxicity, hits mostly inhibitors. 94,000 compounds, 4.3% hits; note: nearly all actives have a fitted effect of over 55% in size
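Cytotoxicity is measured as loss of cellular ATP: NIH 3T3 cells (400/well) are exposed to compound for 48 or 72 hr at 37 °C, then CellTiter-Glo luminescence is imaged after 10 min at room temperature.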
FLuc inh: Photinus pyralis luciferase inhibition | 76,000 compounds, 2.5% hits | purified P. pyralis luciferase, luminescence, biochemical | P08659 | Potency, µM (doses to about 115 µM), usual class: inhibitors; note: nearly all actives have a fitted effect of over 65% in size
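Biochemical qHTS: compound (6-point titration) added to 10uM D-luciferin plus 10uM ATP in Tris acetate pH 7.5 buffer with Mg, Tween-20 and BSA, then purified enzyme at 10nM; light output imaged.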
Numbers without * were called inactive; i = inactive; u = inconclusive; x = no result given; [ ] = another dose, or the depositor's remark. Unless noted, calls come from the whole dose curve; as a rule, active = well fitted curve in the direction sought with a large enough effect; inconclusive = small, poorly fitted or top-dose-only effect, or another doubt; inactive = no such curve, though single readings can be large; an effect the other way counts as inactive or inconclusive. % is set by controls: 0 for no effect and ±100 for the full control effect; potency is the fitted concentration of half-maximal effect.

SMILES | HEK cytotox | NPR1 antag | NIH3T3 tox | FLuc inh
O=C(Nc1cc(-c2cccnc2)nn1-c1ccccc1)c1ccc(C(F)(F)F)cc1 | u | x | 32µM* | x
Nc1ncccc1CN1CCc2c(n(Cc3ccccc3)n(-c3ccccc3)c2=O)C1 | u | -14%[70.6 µM] | -25%[138 µM] | i
O=C(Nc1ccc(Cl)cc1Cl)c1ccc2ccnn2c1 | u | -5%[70.6 µM] | -21%[138 µM] | 2.8µM*
Cc1c(F)cccc1NC(=O)C1CN(S(=O)(=O)C2CC2)CC12CCCCC2 (centres undefined) | u | -1% | u | i
COc1ccc(-c2cccc(C(=O)NCc3ccc(C(F)(F)F)cc3)c2)nn1 | 40µM* | x | u | x
COc1cccc(CN2CCOc3ccc(C(=O)NCc4ccc(C)cc4)cc3C2)c1 | u | -25% | u | i
Cc1ncsc1CN1CCC(N2C(=O)C(OCC3CC3)C23CCCCC3)CC1 (centres undefined) | u | -2% | -27% | i
Cc1ccc(Nc2ccnc(N3CCN(C(=O)Cc4ccc(F)cc4)CC3)n2)cc1 | u | x | 32µM* | x
COc1cccc(-c2cc(-c3ccc(OC)nc3)c3cncn3c2)c1 | u | -19%[70.6 µM] | u | i
COc1ccc(NC2=N[C@H]3[C@@H](O)[C@H](O)C[C@H](C(=O)NCc4ccccc4OC)[C@H]3S2)cc1 | i | 0% | 0% | i
COc1ccc(OCC2CN(CC(C)C)[S+](=O)([O-])c3cnccc3O2)cc1 (centres undefined) | u | x | -38%[46.1 µM] | x
COc1ccc(NC(=O)c2ccc3c(c2)C2(CCCN(C)C2)CN3C)cc1 (centres undefined) | u | 0%[70.6 µM] | u | i
COC(=O)[C@@H]1Cc2c([nH]c3ccccc23)[C@H]2C[C@@H](NCc3cccs3)C[C@@H](c3ccccc3F)N21 | 40µM* | -3% | u | i
COc1cccc(C2CCN(Cc3cn(-c4ccccc4)nn3)C2)c1OC (centres undefined) | 79µM* | -4% | u | i
O=C(Cc1cccc(Cl)c1)N1CCCC(C(=O)N2CCC(c3nc4ncccc4[nH]3)CC2)C1 (centres undefined) | u | x | -16% | x
COC(=O)NCCNC(=O)c1ccc(-c2cccc(OC)c2)cc1 | u | x | -28%[138 µM] | x
COc1cccc(S(=O)(=O)N2C[C@@H](Oc3ccccc3)C[C@@H]2C(=O)N2CCOCC2)c1 | -8% | 5% | -13% | i
Cc1nnc2ccc(N3CCC(N[S+](=O)([O-])c4ccccc4)CC3)nn12 | 45µM* | x | 32µM* | x
O=C(NCc1ccccc1F)c1noc(-c2ccc3c(c2)OCO3)n1 | -22% | -5% | u | 32µM*
COc1ccc(Nc2ccnc(N3CCN(C(=O)c4ccc(F)cc4)CC3)n2)cc1 | 22µM* | x | 13µM* | x
O=C(c1ccc(C(F)(F)F)cc1)N1CCC(c2nn(-c3ccccn3)c(=O)[nH]2)CC1 | -8% | x | -1% | x
COCCN1CCCC[C@]2(C[C@H](CO)[C@H](c3ccccc3)N2C(=O)c2ccc(OC)cc2)C1=O | -1% | x | u | x
COc1ccc(-c2cc(N3CCCC(NC(=O)c4ccccc4)C3)n[nH]2)cc1 (centres undefined) | u | -16% | u | 22µM*
O=C(C[C@@H]1CCNC[C@@H]1Cc1cc(-c2ccc(F)cc2)on1)NCc1cccnc1 | -2%[172 µM] | -2%[70.6 µM] | 2%[138 µM] | i
COCc1nc(CCNC(=O)c2cnn3c(C)c(Cc4ccccc4Cl)c(C)nc23)no1 | u | 0% | u | i
SMILES | HEK cytotox | NPR1 antag | NIH3T3 tox | FLuc inh
Cc1ccc(C(=O)N2CCCC(C(=O)N3CCC(N4CCOCC4=O)CC3)C2)cc1 (centres undefined) | -5% | x | -13% | x
COc1cccc(CNC(=O)C2CCCN2Cc2ccc(-c3cccc(OC)c3)cc2)c1 (centres undefined) | u | x | 35µM* | x
COCCN1C(=O)N(C)C(=O)C12CCN(Cc1ccc(C(=O)OC)cc1)C2 (centres undefined) | -8% | x | -15% | x
CN1c2cc(C(=O)Nc3cccc(F)c3)ccc2C(=O)N2CCCCC21 (centres undefined) | u | -23% | -22% | 25µM*
O=C(NCCc1cnc[nH]1)c1cc(-c2ccccc2F)cc2c1OCCN2Cc1cccnc1 | u | -15% | u | i
Cc1ccc(Nc2ccnc(N3CCC(C(=O)NCC4CC4)CC3)n2)cc1 | u | x | 32µM* | x
CC(C)c1ccc(CC(=O)N2CCCc3ncc(C(=O)N4CCCC[C@@H]4Cc4ccccc4)cc32)cc1 | 45µM* | -7% | 35µM* | i
CC(C)[C@@H]1C[C@@H]2C[C@@H](NCc3ccccc3)C[C@]2(c2ccccc2)CO1 | 79µM* | x | u | x
O=C1CCN(Cc2cccc(F)c2)CCCC(c2nc(-c3cccnc3)no2)CCN1 (centres undefined) | 79µM* | 2% | u | i
